Assay results published in PubChem BioAssay (NCI).
This is part of a sample that, as a whole, favours compounds with a hit. Of some 79,000 tested, about 15% had one in any assay. Unmarked numbers belong to inactive results. Active and inactive are the calls of the source. Cut-off read from the data, not from the text of the source: active = growth inhibition above about 70%; inactive = the rest.

What was measured:
[1] = NCI Yeast Anticancer Drug Screen. Data for the rad50 strain (AID 155);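 note: 0% = growth of vehicle-only cultures of the same strain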; conditions: S. cerevisiae rad50 strain growth inhibition, hits give high values
How it was run: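 A DNA repair-deficient yeast mutant serves as the test organism; compound-induced growth inhibition is calculated against vehicle-treated cells.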

[2] = NCI Yeast Anticancer Drug Screen. Data for the mec2-1 strain (AID 157); conditions: S. cerevisiae mec2-1 strain, hits give high values
How it was run: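 Yeast mec2-1 mutant treated with compound. Readout: growth inhibition vs vehicle controls.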

[3] = NCI Yeast Anticancer Drug Screen. Data for the sgs1 mgt1 strain (AID 161);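 note: 0% = growth of cultures given vehicle only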; conditions: S. cerevisiae sgs1 mgt1 strain, hits give high values
How it was run: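 Genetically altered yeast, compound exposure, growth inhibition relative to vehicle.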

[4] = NCI Yeast Anticancer Drug Screen. Data for the cln2 rad14 strain (AID 165);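 note: 0% = growth equal to vehicle treated cultures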; conditions: S. cerevisiae cln2 rad14 strain, hits give high values
How it was run: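 cln2 rad14 yeast strain; compound exposure; growth inhibition read vs vehicle controls.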

[5] = NCI Yeast Anticancer Drug Screen. Data for the bub3 strain (AID 167); conditions: S. cerevisiae bub3 mutant strain, hits give high values
How it was run: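 Inhibition values come from growth of compound-treated mutant yeast normalised to vehicle-treated controls.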

[6] = NCI Yeast Anticancer Drug Screen. Data for the mlh1 rad18 strain (AID 175); conditions: S. cerevisiae mlh1 rad18 strain growth inhibition, hits give high values
How it was run: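 Yeast w/ defined DNA-repair lesions; compound exposure; growth vs vehicle controls → % inhibition.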

[7] = at 5.0 µM (retest, dose inferred, filed as 0.5)
[8] = at 50.0 µM (retest, dose inferred, filed as 5.0)

Row | Compound | growth inhibition [1, 7] | growth inhibition [1, 8] | growth inhibition ([1]; at 50.0 µM) | growth inhibition [2, 7] | growth inhibition [2, 8] | growth inhibition ([2]; at 50.0 µM) | growth inhibition [3, 7] | growth inhibition [3, 8] | growth inhibition ([3]; at 50.0 µM) | growth inhibition [4, 7] | growth inhibition [4, 8] | growth inhibition ([4]; at 50.0 µM) | growth inhibition [5, 7] | growth inhibition [5, 8] | growth inhibition ([5]; at 50.0 µM) | growth inhibition [6, 7] | growth inhibition [6, 8] | growth inhibition ([6]; at 50.0 µM)
1 | S=C1SCN(Cc2cccs2)CN1Cc1cccs1 | 58% | 95% (active) | 71.2% (active) | 42% | 96% (active) | 71.5% (active) | 55% | 99% (active) | 77.7% (active) | 23% | 73% (active) | 30.4% | 37% | 91% (active) | 80.7% (active) | 63% | 96% (active) | 74.7% (active)
2 | CC1=CC(=O)C=CC1(C)C(Cl)(Cl)Cl (configuration not stated) | -16% | -24% | -3.05% | -15% | -12% | -1.55% | 0% | -6% | -11.6% | -44% | -10% | 44.3% | -6% | 2% | -0.65% | -10% | -22% | 1%
3 | CCCCCCC1N=C(N)N=C(N)N1c1cccc(Cl)c1 (configuration not stated) | 17% | 61% | -25.1% | 10% | 56% | 48.8% | 8% | 55% | 46.4% | 1% | 24% | -53.5% | 34% | 81% (active) | 52.9% | 7% | 98% (active) | 89.6% (active)
4 | Cn1ccc(=Nc2ccc(NC(=O)c3ccc(N=c4ccn(C)c5ccc([N+](=O)[O-])cc45)cc3)cc2)cc1 | 86% (active) | 98% (active) | 79.7% (active) | 80% (active) | 98% (active) | 87.4% (active) | 92% (active) | 98% (active) | 87.3% (active) | 83% (active) | 96% (active) | 76.6% (active) | 93% (active) | 99% (active) | 87.5% (active) | 72% (active) | 95% (active) | 84.8% (active)
5 | COc1ccc2c(c1)c(CC(=O)O)c(C)n2C(=O)c1ccc(Cl)cc1 | -1% | 37% | 82.2% (active) | 1% | 57% | 48.2% | 2% | 54% | 88.7% (active) | 1% | 32% | 80.7% (active) | 1% | 30% | 51.1% | -1% | 39% | 72% (active)
6 | COC(=O)c1nc(=S)[nH]c(C(=O)OC)c1C(=O)c1ccc(Cl)c(Cl)c1 | -8% | 98% (active) | 99.5% (active) | -1% | 98% (active) | 99% (active) | 7% | 98% (active) | 99.3% (active) | 4% | 95% (active) | 98.5% (active) | 0% | 98% (active) | 98.2% (active) | 11% | 99% (active) | 99.2% (active)
7 | CC1(C)CCC2(C(=O)O)C(O)CC3(C)C(=CCC4C5(C)CCC(OC6OCC(O)C(O)C6OC6OCC(O)C(O)C6OC6OCC(O)C(OC7OC(CO)C(O)C(O)C7O)C6O)C(C)(C)C5CCC43C)C2C1 (configuration not stated) | 8% | 99% (active) | 77.3% (active) | 7% | 99% (active) | 87.3% (active) | 6% | 99% (active) | 88% (active) | 5% | 99% (active) | 86.6% (active) | 17% | 100% (active) | 86.5% (active) | 14% | 99% (active) | -30.2%
8 | CCCCCCCCc1cc(Cl)c(O)c(Cl)c1 | 3% | 75% (active) | 99.5% (active) | -8% | 90% (active) | 99.6% (active) | -14% | 98% (active) | 99.2% (active) | -13% | 97% (active) | 99.6% (active) | -11% | 66% | 98.7% (active) | -10% | 98% (active) | 99.3% (active)
9 | COC(=O)C(=[N+]=[N-])C(=O)c1ccc([N+](=O)[O-])o1 | 32% | 98% (active) | 56.1% | 10% | 99% (active) | 55.5% | 18% | 98% (active) | 51.8% | 8% | 99% (active) | 98.5% (active) | 6% | 99% (active) | 48.5% | 25% | 99% (active) | 98.7% (active)
